The whole screen tested about 5,500 compounds, of which about 2,000 (36%) were called active. Not shown: some 18% with an inconclusive outcome. The list shows a part of the results. A number with no mark means an inactive call. Rule as the data show it: active = normalized growth mostly below about 0.91 (no sharp cut-off); inconclusive = no clear call, values can overlap the other calls; inactive = mostly above about 0.92.
Experiment: chemical genetic growth profiling, strain panel (AID 1159580);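 also: tested at 20 µM; growth read once vehicle control cultures reached saturation at 30 °C; 1 = growth at the plate median or of vehicle wells; lower values mean less growth of the strain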
Conditions: S. cerevisiae deletion strains, growth OD

In the case of CC1=C(/C=C/C(C)=C/C=C/C(C)=C/C=C/C=C(C)/C=C/C=C(C)/C=C/C2=C(C)C(=O)C(O)CC2(C)C)C(C)(C)CC(O)C1=O (stereo not drawn), the normalized growth (locus YAL021C, strain ccr4, active compounds read low) is reported as 1.04, the normalized growth (locus YAL026C, strain drs2, active compounds read low) is reported as 1.07 and the normalized growth (locus YAL030W, strain snc1, active compounds read low) is reported as 1.03. The normalized growth (locus YBL061C, strain skt5, active compounds read low) was 1.03, the normalized growth (locus YBR009C, strain hhf1, active compounds read low) was 1.05 and the normalized growth (locus YBR021W, strain FUR4, active compounds read low) was 0.962. The normalized growth (locus YBR023C, strain chs3, active compounds read low) was 1.03, the normalized growth (locus YBR171W, strain sec66, active compounds read low) was 1.11 [resistant] (active) and the normalized growth (locus YBR229C, strain ROT2, active compounds read low) was 0.942. It also gave a normalized growth (locus YBR231C, strain swc5, active compounds read low) of 1.05, a normalized growth (locus YBR279W, strain paf1, active compounds read low) of 1.02 and a normalized growth (locus YCL011C, strain gbp2, active compounds read low) of 1.04. For the same molecule, the normalized growth (locus YCL016C, strain dcc1, active compounds read low) was 1.02, the normalized growth (locus YCL029C, strain bik1, active compounds read low) was 0.973 and the normalized growth (locus YCL061C, strain MRC1, active compounds read low) was 1.07. The normalized growth (locus YCL069W, strain vba3, active compounds read low) was 1.05, the normalized growth (locus YCR088W, strain abp1, active compounds read low) was 1.06 and the normalized growth (locus YDL005C, strain med2, active compounds read low) was 1.05. For the same molecule, the normalized growth (locus YDL035C, strain GPR1, active compounds read low) was 0.939, the normalized growth (locus YDL040C, strain nat1, active compounds read low) was 1.01 and the normalized growth (locus YDL074C, strain BRE1, active compounds read low) was 0.981. The normalized growth (locus YDL101C, strain DUN1, active compounds read low) was 0.986, the normalized growth (locus YDL185W, strain tfp1, active compounds read low) was 0.964 and the normalized growth (locus YDL192W, strain arf1, active compounds read low) was 0.988. It also gave a normalized growth (locus YDR001C, strain nth1, active compounds read low) of 1.07, a normalized growth (locus YDR069C, strain doa4, active compounds read low) of 1.04 and a normalized growth (locus YDR101C, strain arx1, active compounds read low) of 0.985. The normalized growth (locus YDR137W, strain rgp1, active compounds read low) was 1.02, the normalized growth (locus YDR159W, strain sac3, active compounds read low) was 1.04 and the normalized growth (locus YDR162C, strain NBP2, active compounds read low) was 0.947. The normalized growth (locus YDR195W, strain ref2) was 1.12, the normalized growth (locus YDR297W, strain sur2, active compounds read low) was 1.03 and the normalized growth (locus YDR318W, strain mcm21, active compounds read low) was 0.983. It also gave a normalized growth (locus YDR334W, strain swr1, active compounds read low) of 1.07, a normalized growth (locus YDR335W, strain msn5, active compounds read low) of 1.05 and a normalized growth (locus YDR388W, active compounds read low) of 0.992. For the same molecule, the normalized growth (locus YDR392W, strain spt3, active compounds read low) was 1.04, the normalized growth (locus YDR502C, strain sam2, active compounds read low) was 0.993 and the normalized growth (locus YEL003W, strain gim4, active compounds read low) was 1.04. It also gave a normalized growth (locus YEL037C, strain rad23, active compounds read low) of 1.05, a normalized growth (locus YEL061C, strain CIN8 (second series), active compounds read low) of 1.05 and a normalized growth (locus YEL061C, strain CIN8, active compounds read low) of 0.981. The normalized growth (locus YER015W, strain faa2, active compounds read low) was 1.04, the normalized growth (locus YER016W, strain bim1, active compounds read low) was 1.03 and the normalized growth (locus YER110C, active compounds read low) was 0.992. For the same molecule, the normalized growth (locus YER111C, strain swi4, active compounds read low) was 1.07, the normalized growth (locus YER155C, strain BEM2 (second series), active compounds read low) was 1.09 and the normalized growth (locus YER155C, strain BEM2, active compounds read low) was 0.998. The normalized growth (locus YER167W, strain BCK2, active compounds read low) was 0.984, the normalized growth (locus YFR010W, strain ubp6, active compounds read low) was 1.08 and the normalized growth (locus YGL078C, strain dbp3, active compounds read low) was 0.99. The normalized growth (locus YGL086W, strain mad1, active compounds read low) was 0.997, the normalized growth (locus YGL167C, strain pmr1, active compounds read low) was 1.04 and the normalized growth (locus YGL173C, strain kem1, active compounds read low) was 1.03. For the same molecule, the normalized growth (locus YGL227W, strain vid30, active compounds read low) was 1.08, the normalized growth (locus YGL240W, strain doc1, active compounds read low) was 1.03 and the normalized growth (locus YGL248W, strain PDE1, active compounds read low) was 0.987. For the same molecule, the normalized growth (locus YGL253W, strain hxk2, active compounds read low) was 1.05, the normalized growth (locus YGR135W, strain pre9, active compounds read low) was 0.992 and the normalized growth (locus YGR229C, strain SMI1, active compounds read low) was 0.982. It also gave a normalized growth (locus YGR252W, strain gcn5, active compounds read low) of 0.944, a normalized growth (locus YHR013C, strain ard1, active compounds read low) of 1.02 and a normalized growth (locus YHR027C, strain rpn1, active compounds read low) of 1.03. It also gave a normalized growth (locus YHR030C, strain SLT2, active compounds read low) of 0.984, a normalized growth (locus YHR079C, strain IRE1 (second series), active compounds read low) of 0.996 and a normalized growth (locus YHR094C, strain hxt1, active compounds read low) of 0.988. For the same molecule, the normalized growth (locus YHR129C, strain ARP1, active compounds read low) was 0.996, the normalized growth (locus YHR142W, strain chs7, active compounds read low) was 1.07 and the normalized growth (locus YHR200W, strain rpn10, active compounds read low) was 0.988. It also gave a normalized growth (locus YIL066C, strain RNR3, active compounds read low) of 0.907, a normalized growth (locus YIL073C, strain SPO22, active compounds read low) of 1.02 and a normalized growth (locus YIL125W, strain kgd1, active compounds read low) of 0.99. For the same molecule, the normalized growth (locus YIR030C, strain dcg1, active compounds read low) was 1.01, the normalized growth (locus YJL092W, strain hpr5, active compounds read low) was 1.07 and the normalized growth (locus YJL095W, strain BCK1 (second series), active compounds read low) was 1.03. It also gave a normalized growth (locus YJL095W, strain BCK1, active compounds read low) of 1.06, a normalized growth (locus YJL115W, strain asf1, active compounds read low) of 1.08 and a normalized growth (locus YJL129C, strain trk1, active compounds read low) of 1.07. It also gave a normalized growth (locus YJL134W, strain LCB3, active compounds read low) of 0.98, a normalized growth (locus YJL154C, strain vps35, active compounds read low) of 1.05 and a normalized growth (locus YJL164C, strain tpk1, active compounds read low) of 1.02. It also gave a normalized growth (locus YJL166W, strain qcr8, active compounds read low) of 1.02, a normalized growth (locus YJL168C, strain set2, active compounds read low) of 0.989 and a normalized growth (locus YJL187C, strain SWE1 (second series), active compounds read low) of 1.01. It also gave a normalized growth (locus YJL187C, strain SWE1, active compounds read low) of 1.02, a normalized growth (locus YJR043C, strain POL32, active compounds read low) of 0.929 and a normalized growth (locus YKL009W, strain mrt4, active compounds read low) of 0.994. For the same molecule, the normalized growth (locus YKL068W, active compounds read low) was 0.981, the normalized growth (locus YKL085W, strain MDH1 (second series), active compounds read low) was 0.996 and the normalized growth (locus YKL085W, strain MDH1, active compounds read low) was 0.996. For the same molecule, the normalized growth (locus YKL160W, strain elf1, active compounds read low) was 1.02, the normalized growth (locus YKR001C, strain vps1, active compounds read low) was 0.992 and the normalized growth (locus YKR026C, strain gcn3, active compounds read low) was 1.08 [resistant] (active). For the same molecule, the normalized growth (locus YKR091W, strain srl3, active compounds read low) was 1.03, the normalized growth (locus YLL001W, strain dnm1, active compounds read low) was 1.05 and the normalized growth (locus YLL026W, active compounds read low) was 1.02. For the same molecule, the normalized growth (locus YLL041C, strain sdh2, active compounds read low) was 1.03, the normalized growth (locus YLR027C, strain aat2, active compounds read low) was 1.03 and the normalized growth (locus YLR039C, strain RIC1, active compounds read low) was 0.981. It also gave a normalized growth (locus YLR058C, strain SHM2, active compounds read low) of 0.971, a normalized growth (locus YLR102C, strain apc9, active compounds read low) of 0.993 and a normalized growth (locus YLR221C, strain rsa3, active compounds read low) of 1.03. For the same molecule, the normalized growth (locus YLR258W, strain gsy2, active compounds read low) was 1.03, the normalized growth (locus YLR262C, strain YPT6 (second series), active compounds read low) was 0.986 and the normalized growth (locus YLR262C, strain YPT6, active compounds read low) was 1.01. For the same molecule, the normalized growth (locus YLR268W, strain sec22, active compounds read low) was 0.999, the normalized growth (locus YLR320W, strain mms22, active compounds read low) was 1.04 and the normalized growth (locus YLR330W, strain CHS5, active compounds read low) was 0.99. It also gave a normalized growth (locus YLR342W, strain FKS1 (second series), active compounds read low) of 0.918, a normalized growth (locus YLR342W, strain FKS1, active compounds read low) of 1.04 and a normalized growth (locus YLR357W, strain rsc2, active compounds read low) of 1.12. For the same molecule, the normalized growth (locus YLR370C, strain arc18, active compounds read low) was 1.06, the normalized growth (locus YLR371W, strain rom2, active compounds read low) was 0.981 and the normalized growth (locus YLR384C, strain iki3, active compounds read low) was 1.03. It also gave a normalized growth (locus YLR418C, strain cdc73, active compounds read low) of 0.997, a normalized growth (locus YML016C, strain PPZ1, active compounds read low) of 0.973 and a normalized growth (locus YML032C, strain rad52, active compounds read low) of 0.983. The normalized growth (locus YML120C, strain ndi1, active compounds read low) was 1.03, the normalized growth (locus YML124C, strain tub3, active compounds read low) was 0.991 and the normalized growth (locus YMR058W, strain fet3, active compounds read low) was 1.08. For the same molecule, the normalized growth (locus YMR078C, strain ctf18, active compounds read low) was 0.979, the normalized growth (locus YMR125W, strain sto1, active compounds read low) was 1.09 and the normalized growth (locus YMR129W, active compounds read low) was 1.05. The normalized growth (locus YMR205C, strain PFK2, active compounds read low) was 1.05, the normalized growth (locus YMR223W, strain ubp8, active compounds read low) was 0.997 and the normalized growth (locus YMR231W, strain pep5, active compounds read low) was 1.05. It also gave a normalized growth (locus YMR263W, strain SAP30, active compounds read low) of 1, a normalized growth (locus YMR307W, strain GAS1, active compounds read low) of 0.965 and a normalized growth (locus YNL067W, strain RPL9B, active compounds read low) of 1.06. For the same molecule, the normalized growth (locus YNL071W, strain lat1, active compounds read low) was 1.02, the normalized growth (locus YNL153C, strain GIM3, active compounds read low) was 1.02 and the normalized growth (locus YNL209W, strain ssb2, active compounds read low) was 1.03. For the same molecule, the normalized growth (locus YNL233W, strain BNI4, active compounds read low) was 1.05, the normalized growth (locus YNL248C, strain rpa49, active compounds read low) was 1.07 and the normalized growth (locus YNL250W, strain rad50, active compounds read low) was 0.972. It also gave a normalized growth (locus YNL271C, strain bni1, active compounds read low) of 0.988, a normalized growth (locus YNL298W, strain CLA4, active compounds read low) of 0.98 and a normalized growth (locus YNL307C, strain MCK1, active compounds read low) of 0.988. It also gave a normalized growth (locus YNL322C, strain KRE1 (second series), active compounds read low) of 1.04, a normalized growth (locus YNR049C, strain mso1, active compounds read low) of 1.06 and a normalized growth (locus YNR052C, strain pop2, active compounds read low) of 0.998. For the same molecule, the normalized growth (locus YOL012C, strain htz1) was 1.22, the normalized growth (locus YOL147C, strain pex11, active compounds read low) was 0.995 and the normalized growth (locus YOR001W, strain rrp6, active compounds read low) was 1.03. It also gave a normalized growth (locus YOR061W, strain CKA2, active compounds read low) of 0.953, a normalized growth (locus YOR069W, strain VPS5, active compounds read low) of 0.985 and a normalized growth (locus YOR070C, strain gyp1, active compounds read low) of 1.02. It also gave a normalized growth (locus YOR080W, strain dia2, active compounds read low) of 1.04, a normalized growth (locus YOR083W, strain WHI5, active compounds read low) of 1.01 and a normalized growth (locus YOR106W, strain vam3, active compounds read low) of 1.02. The normalized growth (locus YOR136W, strain idh2, active compounds read low) was 1, the normalized growth (locus YOR144C, strain elg1, active compounds read low) was 0.999 and the normalized growth (locus YOR184W, strain ser1, active compounds read low) was 0.985. The normalized growth (locus YOR265W, strain rbl2, active compounds read low) was 1.03, the normalized growth (locus YOR270C, strain vph1, active compounds read low) was 1.16 and the normalized growth (locus YOR290C, strain snf2, active compounds read low) was 1.04. For the same molecule, the normalized growth (locus YOR316C, strain cot1, active compounds read low) was 0.994, the normalized growth (locus YPL051W, strain arl3, active compounds read low) was 1 and the normalized growth (locus YPL055C, strain LGE1, active compounds read low) was 0.959. The normalized growth (locus YPL078C, strain atp4, active compounds read low) was 1.05, the normalized growth (locus YPL106C, strain sse1, active compounds read low) was 1.06 and the normalized growth (locus YPL240C, strain hsp82, active compounds read low) was 1.02. For the same molecule, the normalized growth (locus YPL241C, strain CIN2, active compounds read low) was 0.984, the normalized growth (locus YPR119W, strain clb2, active compounds read low) was 0.988 and the normalized growth (locus YPR141C, strain kar3, active compounds read low) was 0.989. The normalized growth (locus YPR163C, strain tif3, active compounds read low) was 0.977, the normalized growth (locus YPR167C, strain met16, active compounds read low) was 0.992 and the normalized growth (strain wtn01, active compounds read low) was 0.976.
